Assay results from PubChem BioAssay (NCI).
This is part of a sample that, as a whole, favours compounds with a hit. Of some 83,000 tested, about 20% had one in any assay.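 96-well plates, one dose, 48 hours. Percent growth reported; active if below 10.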 Calls of active or inactive are those of the source.

How the values were obtained:
Assay in all cases: NCI-60 one-dose screen, 48 h (100 = growth as untreated, 0 = no growth, -100 = all killed)
Conditions in all cases: 10 µM unless noted
HCT-15 colon = system: HCT-15 colon
HT29 colon = system: HT29 colon
SNB-75 CNS = system: SNB-75 CNS
SNB-19 CNS = system: SNB-19 CNS
U251 CNS = system: U251 CNS
PC-3 prostate = system: PC-3 prostate
SK-MEL-5 melanoma = system: SK-MEL-5 melanoma
UACC-62 melanoma = system: UACC-62 melanoma
LOX IMVI melanoma = system: LOX IMVI melanoma
SK-MEL-28 melanoma = system: SK-MEL-28 melanoma

SMILES	growth (HCT-15 colon)	growth (HT29 colon)	growth (SNB-75 CNS)	growth (SNB-19 CNS)	growth (U251 CNS)	growth (PC-3 prostate)	growth (SK-MEL-5 melanoma)	growth (UACC-62 melanoma)	growth (LOX IMVI melanoma)	growth (SK-MEL-28 melanoma)
C=C(C)C(=O)O[C@H]1C[C@@]2(C)OC(=CC2=O)[C@H](C)[C@H](O)[C@H]2OC(=O)C(=C)[C@@H]21	32.6% (inactive)	95.6% (inactive)	77.2% (inactive)	106% (inactive)	86.6% (inactive)	79.7% (inactive)	88.2% (inactive)	52.3% (inactive)	57.7% (inactive)	61.7% (inactive)
COc1cc([C@H]2OC[C@H]3[C@@H]2CO[C@@H]3c2ccc(O)c(OC)c2)ccc1O	88.4% (inactive)	92.8% (inactive)	87.9% (inactive)	104% (inactive)	97% (inactive)	82.6% (inactive)	57.3% (inactive)	91% (inactive)	9.99% (active)	93.5% (inactive)
CNC(=O)c1cc(N2CCc3cc(NC(=O)Nc4ccc(Cl)c(Cl)c4)ccc32)ccn1	63% (inactive)	82.1% (inactive)	87.9% (inactive)	81.4% (inactive)	70% (inactive)	65.2% (inactive)	74.5% (inactive)	78.9% (inactive)	86.9% (inactive)	86.5% (inactive)
N#Cc1ccc(S(=O)(=O)Nc2ccc(-c3cnc(N)[nH]3)cc2)cc1	96.7% (inactive)	98.5% (inactive)	106% (inactive)	94.1% (inactive)	98.3% (inactive)	99% (inactive)	100% (inactive)	92.4% (inactive)	97.9% (inactive)	97.1% (inactive)
COc1ccc(NC(=O)[C@H](C)NC(=O)OC(C)(C)C)cc1C(=O)Nc1cccc(-c2cc(=O)c3c(OC)c(OC)c(OC)cc3o2)c1	3.87% (active)	-10.5% (active)	-18.3% (active)	16.9% (inactive)	-34.1% (active)	-36.9% (active)	-91.1% (active)	-40.8% (active)	-73.7% (active)	0.755% (active)
CNC(=O)c1c(NC(=O)c2ccc(F)cc2F)sc2c1CCC(=O)C2	-2.45% (active)	12.8% (inactive)	4.82% (active)	19.1% (inactive)	12.6% (inactive)	11.7% (inactive)	-64.9% (active)	-25.5% (active)	14.5% (inactive)	30.2% (inactive)
Nc1nc(N)c2c(n1)NC(c1ccccc1)CC(c1ccc(Nc3nc(NCCO)nc(Nc4ccc(Cl)cc4)n3)cc1)=N2 (stereo not given)	-58% (active)	-87.6% (active)	112% (inactive)	-77.1% (active)	11.9% (inactive)	15.1% (inactive)	55.6% (inactive)	96.7% (inactive)	-86.1% (active)	109% (inactive)
CCCCCCNC(=O)Oc1ccc(/C(=C(/C)c2ccc(Cl)cc2)c2ccc(OCCN3CCCC3)cc2)cc1	0.291% (active)	-17.7% (active)	67.2% (inactive)	45% (inactive)	29.6% (inactive)	37.5% (inactive)	14.9% (inactive)	20.8% (inactive)	-98.6% (active)	-49.4% (active)
O=C(Nc1ccc(-c2nc(-c3cccc(O)c3)c(-c3ccnc(Br)c3)[nH]2)cc1)c1ccccc1	7.12% (active)	12.2% (inactive)	-2.13% (active)	23.3% (inactive)	20.8% (inactive)	6.14% (active)	-67% (active)	22.1% (inactive)	3.27% (active)	34.2% (inactive)
Fc1ccc(-c2cc3nc(C(Cl)Cl)nc(-c4cccs4)n3n2)cc1	15.9% (inactive)	4.52% (active)	69.8% (inactive)	9.61% (active)	-3.12% (active)	1.42% (active)	92% (inactive)	45.8% (inactive)	94.8% (inactive)	23.6% (inactive)
C/C(=C(/c1ccc(O)cc1)c1ccc(OCCN(C)C)cc1)c1ccc(Cl)cc1	-26.8% (active)	-51.3% (active)	63.8% (inactive)	59.7% (inactive)	35.3% (inactive)	52.1% (inactive)	42.9% (inactive)	-27.3% (active)	-22.2% (active)	-74.1% (active)
COc1cnc2c(c1)C(=O)c1c-2n(CCCNCC2CC2)c(=O)c2cc(F)ccc12	0.625% (active)	-62.7% (active)	-7.63% (active)	4.94% (active)	-50.4% (active)	9.61% (active)	-82.8% (active)	-56.2% (active)	-59.4% (active)	22.8% (inactive)
CC1=C2C(=C[C@@](C)(COS(N)(=O)=O)[C@@H]2O)C(=O)[C@](C)(O)C12CC2	67.6% (inactive)	56.8% (inactive)	72.6% (inactive)	72.4% (inactive)	71.8% (inactive)	58.5% (inactive)	89.5% (inactive)	62.1% (inactive)	77% (inactive)	87.6% (inactive)
O=S(=O)(Nc1ccc(-c2nc(-c3cccc(O)c3)c(-c3ccnc(Br)c3)[nH]2)cc1)c1ccccc1	13.3% (inactive)	31.8% (inactive)	5.4% (active)	30.2% (inactive)	30.3% (inactive)	9.21% (active)	-26.4% (active)	16.4% (inactive)	-25% (active)	33.1% (inactive)
CCNCCCn1c2c(c3cc(OC)c(OC)cc3c1=O)C(=O)c1cc(OC)cnc1-2	22% (inactive)	-60.9% (active)	17.1% (inactive)	25.3% (inactive)	-16.1% (active)	46.5% (inactive)	-18.2% (active)	5.63% (active)	-8.19% (active)	64.7% (inactive)
O=C(NCCNc1cc(-c2cn(-c3ccccc3)nc2-c2cccc(O)c2)ccn1)Nc1ccc(Cl)c(C(F)(F)F)c1	2.46% (active)	34.8% (inactive)	42.8% (inactive)	46.8% (inactive)	42.8% (inactive)	42.2% (inactive)	65.9% (inactive)	77% (inactive)	0.724% (active)	42.1% (inactive)
CN1CCN(c2ccc(C(=O)Nc3cccc(-c4cn(-c5ccc(S(N)(=O)=O)cc5)nn4)c3)cc2C(F)(F)F)CC1	41.1% (inactive)	16.7% (inactive)	64.9% (inactive)	86.6% (inactive)	59.6% (inactive)	69.8% (inactive)	90.6% (inactive)	82.7% (inactive)	23.1% (inactive)	72.7% (inactive)
CCOC(=O)Nc1ccc(-c2nc(-c3cccc(O)c3)c(-c3ccnc(Br)c3)[nH]2)cc1	30.7% (inactive)	34.3% (inactive)	14.7% (inactive)	44.7% (inactive)	29.6% (inactive)	4.92% (active)	23.6% (inactive)	24.3% (inactive)	14.5% (inactive)	46.9% (inactive)
O=C1/C(=C/c2ccccc2[N+](=O)[O-])Oc2ccc(O)cc21	-31.4% (active)	-23.7% (active)	54.2% (inactive)	79.3% (inactive)	56.9% (inactive)	57.1% (inactive)	90.8% (inactive)	37.1% (inactive)	-46.2% (active)	43.3% (inactive)
C=CCn1c(SCC(=O)c2ccc(OC)cc2)nnc1-c1ccc(OC)cc1	98.1% (inactive)	108% (inactive)	108% (inactive)	99.7% (inactive)	102% (inactive)	99.6% (inactive)	-20% (active)	95.4% (inactive)	103% (inactive)	100% (inactive)
NS(=O)(=O)c1ccc(Nc2nc(N/N=C/c3ccc(C(F)(F)F)cc3)nc(Nc3ccccc3)n2)cc1	31.3% (inactive)	11.4% (inactive)	42% (inactive)	33.8% (inactive)	18.6% (inactive)	14.4% (inactive)	34.5% (inactive)	14.9% (inactive)	9.92% (active)	27.2% (inactive)
COc1ccc2c(c1)c(-c1nn3c(=O)cc(-c4ccccc4)nc3s1)cn2C	34.7% (inactive)	10.5% (inactive)	14.9% (inactive)	39.1% (inactive)	26.8% (inactive)	32.4% (inactive)	38.7% (inactive)	24.2% (inactive)	37.9% (inactive)	51.5% (inactive)
O=c1[nH]c(CCl)nc2c1cnn2-c1ccccc1	99.9% (inactive)	115% (inactive)	93.6% (inactive)	96.4% (inactive)	103% (inactive)	105% (inactive)	99% (inactive)	96.2% (inactive)	-38.5% (active)	107% (inactive)
CCOC(=O)Nc1cccc(-n2cnc3cc(-c4ccc(O)cc4)ccc32)c1	9.71% (active)	5.49% (active)	3.54% (active)	27.1% (inactive)	19.1% (inactive)	29.9% (inactive)	9.15% (active)	35.8% (inactive)	41.2% (inactive)	63.8% (inactive)
NC(=O)C(=Cc1ccc(Cl)cc1)C(N)=O	36.6% (inactive)	77.4% (inactive)	62.4% (inactive)	77.9% (inactive)	68.7% (inactive)	70.4% (inactive)	95.4% (inactive)	85.3% (inactive)	57.4% (inactive)	70% (inactive)
CN1CCN(c2ccc(C(=O)/C=C/c3ccc(Cl)c(C(F)(F)F)c3)cc2)CC1	17% (inactive)	11.6% (inactive)	65.3% (inactive)	73.7% (inactive)	38.4% (inactive)	43.4% (inactive)	74.3% (inactive)	75.4% (inactive)	12.8% (inactive)	87.2% (inactive)
